Settings in all cases: concentration: 1 μM, replicates: in singlicate; n = 1
Test [1] relates to ACVR2B.
Test [2] concerns ACVRL1.
Test [3] concerns T1, ADCK3.
T1 construct: gene CABC1

The subject of test [4] is ADCK4.
In test [5] the test system is AKT1.
The test system of test [6] is AKT2.
The test system of test [7] is AKT3.
The test system of test [8] is ALK.
Test [9] concerns T2, AMPK-alpha1.
T2 construct: gene PRKAA1

Test [10] has as its system T3, AMPK-alpha2.
T3 construct: gene PRKAA2

For test [11], the system named is ANKK1.
Test [12] concerns T4, ARK5.
T4 construct: gene NUAK1

Test [13] concerns T5, ASK1.
T5 construct: gene MAP3K5

In test [14] the test system is T6, ASK2.
T6 construct: gene MAP3K6

The subject of test [15] is AURKA.
The test system of test [16] is AURKB.
Test [17] has as its system AURKC.
Test [18] has as its system AXL.
Test [19] concerns T7, BIKE.
T7 construct: gene BMP2K

In test [20] the test system is BLK.
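Also: KINOMEscan kinase panel screen.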

For the compound `Fc1cc(Cl)ccc1Nc1ccnc2cc(I)ccc12` [GW551191], the “%Inh” value was 85% in [1]; 5% in test [2]; 0% in test [3]; 23% in test [4]; 0% in [5]; 18% in test [6]. For the same compound, the “%Inh” value is 58% in [7]; 29% in test [8]; 0% in [9]; 0% in test [10]; 5% in [11]; 3% in test [12]. The “%Inh” value in test [13] was determined as 0%; in [14], 0%; in [15], 0%; in test [16], 28%; in test [17], 41%; in test [18], 0%. The “%Inh” value in test [19] was 16%; in test [20] it was 38%.

For `CCn1c(-c2ccccn2)nc2cnccc21` [SB-736398], the “%Inh” value in [1] came out at 0%; in test [2], 0%; in test [3] it was 56%; in [4], 6%; in test [5] it was 0%; in [6], 19%. In addition, the “%Inh” value in test [7] worked out at 0%; in test [8] it was 34%; in test [9], 5%; in test [10], 10%; in [11], 0%; in test [12] it was 0%. For the same compound, the “%Inh” value was 17% in test [13]; 0% in test [14]; 0% in [15]; 3% in test [16]; 7% in [17]; 12% in test [18]. The “%Inh” value in [19] worked out at 16%; in test [20], 9%.

Turning to `COc1ccc(Nc2nccc(NCCNC(=O)Nc3ccccc3F)n2)cc1` [GSK1379901], the “%Inh” value was 0% in test [1]; 0% in test [2]; 15% in test [3]; 25% in test [4]; 0% in test [5]; 0% in [6]. Besides, the “%Inh” value in [7] stood at 0%; in [8], 48%; in test [9], 0%; in test [10] it was 0%; in [11], 22%; in test [12] it was 23%. Also, the “%Inh” value in test [13] worked out at 0%; in test [14], 4%; in test [15], 12%; in test [16], 36%; in test [17], 28%; in [18], 0%. For the same compound, the “%Inh” value in test [19] came out at 12%; in test [20], 0%.

In the case of `CN1C(=O)C(Nc2ccc(Cl)c(C(=O)O)c2)=C(c2ccc(Cl)cc2)C1=O` [SB-404290], the “%Inh” value in test [1] was 0%; in [2], 0%; in test [3], 0%; in test [4], 10%; in test [5] it was 0%; in [6], 0%. Further, the “%Inh” value was found to be 1% in test [7]; 0% in [8]; 6% in test [9]; 0% in test [10]; 0% in test [11]; 0% in test [12]. In addition, the “%Inh” value was found to be 0% in test [13]; 33% in test [14]; 19% in [15]; 31% in test [16]; 5% in [17]; 10% in test [18]. Moreover, the “%Inh” value in test [19] and in test [20] was 0% throughout.

For `Fc1cc(Cl)ccc1Nc1ccnc2cc(-c3ccc(CN4CCCCC4)o3)ccc12` [GW560116], the “%Inh” value in test [1] is 52%; in test [2], 0%; in [3] it was 0%; in test [4] it was 38%; in test [5], 0%; in [6], 0%. For the same compound, the “%Inh” value in test [7] is listed as 0%; in test [8], 4%; in test [9], 0%; in test [10], 0%; in test [11], 0%; in test [12] it was 0%. Further, the “%Inh” value in [13] stood at 0%; in test [14], 0%; in test [15], 95.7%; in test [16], 0%; in test [17] it was 0%; in [18], 0%. For the same compound, the “%Inh” value in [19] is reported as 0%; in test [20] it was 55%.

On to `Nc1ncnc2[nH]c(-c3ccccc3)nc12` [AH5015], for which the “%Inh” value in test [1] turned out to be 0%; in test [2], 0%; in test [3], 25%; in test [4], 12%; in test [5] it was 0%; in test [6], 9%. Further, the “%Inh” value in [7] is on record as 0%; in test [8], 33%; in test [9] it was 2%; in [10], 17%; in [11], 14%; in test [12], 0%. Also, the “%Inh” value in test [13] is on record as 5%; in [14], 20%; in test [15], 100%; in test [16] it was 24%; in test [17] it was 14%; in test [18], 0%. In addition, the “%Inh” value in [19] turned out to be 24%; in [20], 10%.

For the compound `Cl.O=C(Nc1cccc(-c2nn3ncccc3c2-c2ccnc(Nc3cccnc3)n2)c1)c1c(F)cccc1F` [GSK312879], the “%Inh” value in test [1] worked out at 0%; in test [2], 2%; in test [3] it was 27%; in test [4] it was 2%; in test [5], 0%; in [6], 19%. Besides, the “%Inh” value in [7] is 10%; in [8], 24%; in [9], 0%; in [10], 12%; in [11] it was 16%; in [12] it was 0%. In addition, the “%Inh” value in test [13] worked out at 0%; in test [14], 13%; in [15], 0%; in [16], 24%; in [17] it was 19%; in test [18], 11%. The results for the “%Inh” value in test [19] and in test [20] were 31% and 2%, respectively.

For the compound `CCn1c(-c2cccnc2O)nc2cnccc21` [SB-736715], the “%Inh” value in test [1] worked out at 0%; in [2] it was 0%; in [3], 0%; in [4], 88%; in test [5], 2%; in [6], 0%. The “%Inh” value in test [7], in [8], in test [9], in test [10], in [11] and in test [12] was 0% in each case. The “%Inh” value in test [13] is 0%; in [14] it was 0%; in test [15] it was 8%; in test [16], 0%; in test [17], 0%; in test [18] it was 38%. Further, the “%Inh” value in test [19] and in [20] was 0% throughout.

Take `Cc1cc(N2Cc3ccccc3C2)nc(Nc2ccc(S(=O)(=O)N3CCOCC3)cc2)n1.Cl` [GSK1669917]: the “%Inh” value came to 0% in [1]; 0% in test [2]; 7% in test [3]; 8% in test [4]; 96.3% in test [5]; 0% in test [6]. Further, the “%Inh” value stood at 0% in [7]; 5% in test [8]; 0% in [9]; 16% in test [10]; 24% in [11]; 0% in [12]. Further, the “%Inh” value in test [13], in [14], in test [15], in [16], in [17] and in test [18] was 0% throughout. In addition, the “%Inh” value turned out to be 9% in test [19] and 16% in test [20].

Turning to `CCCc1ccc(S(=O)(=O)NC2CCN(c3ccnc(Nc4ccc(F)cc4)n3)C2)cc1` (stereo not shown) [GSK1379715], the “%Inh” value in test [1] is listed as 0%; in test [2], 0%; in test [3] it was 14%; in test [4], 34%; in test [5], 0%; in test [6], 100%. Besides, the “%Inh” value is reported as 0% in [7]; 32% in test [8]; 6% in [9]; 0% in [10]; 0% in [11]; 0% in [12]. The “%Inh” value in test [13] is listed as 2%; in [14], 0%; in test [15], 0%; in [16], 29%; in [17] it was 5%; in test [18] it was 12%. Also, the “%Inh” value in test [19] and in test [20] was 0% each time.

As for `C[C@@H]1CCCCN1c1cc(-c2ccc3c(N)n[nH]c3c2)nc(N)n1` [GSK2258759], the “%Inh” value in test [1] turned out to be 0%; in test [2], 0%; in test [3], 14%; in test [4] it was 20%; in [5], 0%; in test [6], 0%. Further, the “%Inh” value in test [7] stood at 0%; in [8], 0%; in [9], 0%; in test [10], 0%; in test [11], 17%; in test [12], 0%. Further, the “%Inh” value in test [13] is 0%; in test [14], 0%; in [15], 82%; in [16], 0%; in [17], 14%; in [18], 0%. Moreover, the “%Inh” value in [19] was found to be 26%; in [20], 0%.

Source of the values: PMC5540273 (PLoS ONE, 2017).
